Calls of active or inactive are those of the source. Unless noted, no rule for the calls is given here.

Test system in one assay: not listed separately
Nature of the assay: reducers of polyQ inclusions in PC12 cells, cell-based, NGF-treated PC12, GFPQ80 (AID 1614).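 Also: lower means fewer inclusions and 0 means no inclusions at all.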 The note with it: PC12 NGF-treated GFP-polyQ80 inclusion reduction.
For the compound `CC(C)NNC(=O)c1ccncc1`, the inclusion score is 2.
`Cc1cc2cc3c(C)cc(=O)oc3c(C)c2o1` had an inclusion score of 2.
Still for that read-out and setting: to `CCn1cc(C(=O)O)c(=O)c2cc3c(cc21)OCO3` belongs 2; to `CC1=NN(c2ccccc2)C(=O)C1`, 2.
Still for that read-out and setting: with `CCCCNc1ccc(C(=O)OCCN(C)C)cc1` the figure was 2.

Test system in a further assay: not listed separately
Nature of the assay: suppressors of polyglutamine aggregation in yeast, 75Q-TubH (AID 1616). The note with it: S. cerevisiae 75Q-TubH polyglutamine aggregation suppression; stronger effect = higher value.
Consider `Cc1cc(O)cc(C)c1Cl`, for which the aggregation suppression score was determined as 0.248.
In turn, `CCCCOc1ccc(C(=O)CCN2CCCCC2)cc1` gave an aggregation suppression score of 1.27.
Same read-out and setting: to `COc1ccc(C(=O)c2ccccc2)c(O)c1` belongs 0.225; to `CC/C(=C(/CC)c1ccc(O)cc1)c1ccc(O)cc1`, 0.447.
The same measure, in the same setting: with `CCCCOc1cc(C(=O)NCCN(CC)CC)c2ccccc2n1` the figure was 1.32; with `CN1CCC(=C2c3ccccc3Sc3ccccc32)CC1`, 1.3; with `O=C1C(O)=C(O)C(=O)C(O)=C1O`, 1.42.
`CCCCCCCCNC(C)C(O)c1ccc(SC(C)C)cc1` (stereo unspecified) gave an aggregation suppression score of 0.0242.
The compound `CC(C)NNC(=O)c1ccncc1` displayed an aggregation suppression score of 1.22.
Still for that read-out and setting: with `Cc1cc2cc3c(C)cc(=O)oc3c(C)c2o1` the figure was 0.635; with `CCn1cc(C(=O)O)c(=O)c2cc3c(cc21)OCO3`, 1.09.
Same read-out and setting: to `CC1=NN(c2ccccc2)C(=O)C1` belongs 0.985.
Still for that read-out and setting: with `CCCCNc1ccc(C(=O)OCCN(C)C)cc1` the figure was 1.05.
With `CCCCC(CC)CN=C(N)NC(N)=NCCCCCCN=C(N)NC(N)=NCC(CC)CCCC` (stereo unspecified), the aggregation suppression score is -0.456.

Test system in the next assay: not listed separately
Nature of the assay: antimalarial activity against Dd2 strain (AID 2302;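 active = growth inhibition above 50% at the single 2 µM test dose, taken to imply half-maximal potency below 2 µM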;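 also: 0% = DMSO untreated growth and 100% = chloroquine plus artemisinin killed control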). The note with it: P. falciparum Dd2 in RBCs, LDH growth readout, 72 h; at 2 µM; stronger effect = higher value.
Take `CCOc1ccc2nc3cc(N)ccc3c(N)c2c1`: the growth inhibition was 70% (active).
Consider `O=C(Nc1cccc(C2=NCCN2)c1)Nc1cccc(C2=NCCN2)c1`, for which the growth inhibition is 99% (active).
On the same count and under the same terms, with `CCN(CC)Cc1cc(Nc2ccnc3cc(Cl)ccc23)ccc1O` the figure was 99% (active).
Take `COc1cc2c(cc1OC)-c1cc(=Nc3c(C)cc(C)cc3C)n(C)c(=O)n1CC2`: the growth inhibition was 29% (inactive).
Same read-out and setting: with `CCCCc1ccc2nc(NC(=O)OC)[nH]c2c1` the figure was 1% (inactive); with `Cc1nc(N)nc(N)c1-c1ccc(Cl)c(Cl)c1`, -1% (inactive).
The same measure, in the same setting: with `CCCCCCCC/C=C\CCCCCCCC(=O)NCc1ccc(O)c(OC)c1` the figure was 93% (active); with `COc1cc2c(Nc3ccc(Br)cc3F)ncnc2cc1OCC1CCN(C)CC1`, 16% (inactive).

Test system in a further assay: not listed separately
The assay can be described thus: HepG2 cytotoxicity, primary screen, cytotoxicity control for P. falciparum antimalarial project, cell-based, ATP luminescence (AID 2303;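 active = inhibition above 50%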;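 also: 0% = DMSO wells and 100% = digitonin-killed cells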). The conditions noted are these: HepG2 viability, 24-48 h, at 10 µM, stronger effect = higher value.
For orientation: inhibition means the relative decrease from the control value, in per cent. For the compound `CCOc1ccc2nc3cc(N)ccc3c(N)c2c1`, the inhibition was 8% (inactive).
On the same count and under the same terms, to `O=C(Nc1cccc(C2=NCCN2)c1)Nc1cccc(C2=NCCN2)c1` belongs 16% (inactive); to `CCN(CC)Cc1cc(Nc2ccnc3cc(Cl)ccc23)ccc1O`, -2% (inactive); to `COc1cc2c(cc1OC)-c1cc(=Nc3c(C)cc(C)cc3C)n(C)c(=O)n1CC2`, 14% (inactive).
Take `CCCCc1ccc2nc(NC(=O)OC)[nH]c2c1`: the inhibition was 26% (inactive).
With `Cc1nc(N)nc(N)c1-c1ccc(Cl)c(Cl)c1`, the inhibition is 66% (active).
Same read-out and setting: to `CCCCCCCC/C=C\CCCCCCCC(=O)NCc1ccc(O)c(OC)c1` belongs -7% (inactive); to `COc1cc2c(Nc3ccc(Br)cc3F)ncnc2cc1OCC1CCN(C)CC1`, 10% (inactive).

The target in the next assay is L-lactate dehydrogenase (Plasmodium falciparum (isolate CDC / Honduras)) (UniProt Q27743). Nature of the assay: PfLDH activity inhibition – cell lysate, 3D7 strain, counter-screen for P. falciparum growth inhibition project (AID 2304).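 Also: 0% = vehicle and 100% = reference inhibitor.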 The note with it: P. falciparum 3D7 crude extract, LDH APAD/NBT absorbance; at 2 µM; stronger effect = higher value. On the technique in general: Counterscreens check selectivity or assay interference.
Chain of L-lactate dehydrogenase (Plasmodium falciparum (isolate CDC / Honduras)) (Q27743 whole entry, looked up): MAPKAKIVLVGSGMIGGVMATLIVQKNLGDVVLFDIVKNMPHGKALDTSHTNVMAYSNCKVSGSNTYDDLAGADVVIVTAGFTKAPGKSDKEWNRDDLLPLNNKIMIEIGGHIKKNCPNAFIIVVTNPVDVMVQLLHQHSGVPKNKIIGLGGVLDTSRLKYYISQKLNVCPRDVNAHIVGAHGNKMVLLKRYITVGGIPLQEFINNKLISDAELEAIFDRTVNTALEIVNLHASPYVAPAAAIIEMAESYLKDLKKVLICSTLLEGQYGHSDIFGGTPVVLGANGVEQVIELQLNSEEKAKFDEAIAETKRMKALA
As for `CCOc1ccc2nc3cc(N)ccc3c(N)c2c1`, the inhibition was 0% (inactive).
With `O=C(Nc1cccc(C2=NCCN2)c1)Nc1cccc(C2=NCCN2)c1`, the inhibition is 7% (inactive).
Still for that read-out and setting: to `CCN(CC)Cc1cc(Nc2ccnc3cc(Cl)ccc23)ccc1O` belongs 3% (inactive); to `COc1cc2c(cc1OC)-c1cc(=Nc3c(C)cc(C)cc3C)n(C)c(=O)n1CC2`, 0% (inactive).
The same measure, in the same setting: to `CCCCc1ccc2nc(NC(=O)OC)[nH]c2c1` belongs -3% (inactive); to `Cc1nc(N)nc(N)c1-c1ccc(Cl)c(Cl)c1`, 3% (inactive); to `CCCCCCCC/C=C\CCCCCCCC(=O)NCc1ccc(O)c(OC)c1`, -7% (inactive).
As to `COc1cc2c(Nc3ccc(Br)cc3F)ncnc2cc1OCC1CCN(C)CC1`, the inhibition is 5% (inactive).

Test system in the next assay: not listed separately
The assay can be described thus: inhibition of 3D7 malaria parasite growth – strain 3D7 (AID 2306).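 Also: 0% = DMSO wells and 100% = chloroquine plus artemisinin control wells.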 The conditions noted are these: P. falciparum 3D7 erythrocytic growth, LDH absorbance, 72 h; at 2 µM; stronger effect = higher value.
For the compound `CCOc1ccc2nc3cc(N)ccc3c(N)c2c1`, the growth inhibition is 98% (active).
The same measure, in the same setting: to `O=C(Nc1cccc(C2=NCCN2)c1)Nc1cccc(C2=NCCN2)c1` belongs 98% (active); to `CCN(CC)Cc1cc(Nc2ccnc3cc(Cl)ccc23)ccc1O`, 102% (active); to `COc1cc2c(cc1OC)-c1cc(=Nc3c(C)cc(C)cc3C)n(C)c(=O)n1CC2`, 92% (active).
Still for that read-out and setting: to `CCCCc1ccc2nc(NC(=O)OC)[nH]c2c1` belongs 98% (active); to `Cc1nc(N)nc(N)c1-c1ccc(Cl)c(Cl)c1`, 95% (active); to `CCCCCCCC/C=C\CCCCCCCC(=O)NCc1ccc(O)c(OC)c1`, 96% (active).
Still for that read-out and setting: with `COc1cc2c(Nc3ccc(Br)cc3F)ncnc2cc1OCC1CCN(C)CC1` the figure was 97% (active).

Test system in another assay: not listed separately
The assay can be described thus: circadian clock period modulators, cell-based, LOPAC library, luminescence reporter (AID 2774).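 Also: values are relative to mean of DMSO wells on each plate.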 The conditions noted are these: circadian reporter cells, at 7 µM, actives lie on both sides.
On to `O=C1CCc2cc(OCCCCc3nnnn3C3CCCCC3)ccc2N1`, for which the period change is 0.02 h (inactive).
As for `O=C1N(c2ccccc2)c2ccccc2C1(Cc1ccncc1)Cc1ccncc1`, the period change was 0.25 h (inactive).
Still for that read-out and setting: with `NC/C=C/C(=O)O` the figure was -0.005 h (inactive); with `COc1cc2c(cc1OC)-c1cc(=Nc3c(C)cc(C)cc3C)n(C)c(=O)n1CC2`, 0.41 h (inactive); with `C[C@H]1O[C@@H](n2cc(F)c(=O)[nH]c2=O)[C@H](O)[C@@H]1O`, -0.1 h (inactive).
The same measure, in the same setting: with `CNC[C@H](O)c1ccc(O)c(O)c1` the figure was 0.025 h (inactive).
Same read-out and setting: to `C[C@@](Cc1ccc(O)c(O)c1)(NN)C(=O)O` belongs 0.03 h (inactive); to `CCN1CCC[C@H]1CNC(=O)c1c(O)c(Cl)cc(Cl)c1OC`, -0.03 h (inactive); to `NCCS`, 0.02 h (inactive).
Consider `CCN(CC)CCNC(=O)c1ccc(NC(C)=O)cc1`, for which the period change is 0.01 h (inactive).
On the same count and under the same terms, with `Nc1nnc(-c2cccc(Cl)c2Cl)c(N)n1` the figure was -0.15 h (inactive); with `CN(C)CC[C@@H](c1ccc(Cl)cc1)c1ccccn1`, -0.255 h (inactive).
Turning to `CC(=O)[C@]1(O)Cc2c(O)c3c(c(O)c2[C@@H](O[C@H]2C[C@H](N)[C@H](O)[C@H](C)O2)C1)C(=O)c1ccccc1C3=O`, the period change was -1.6 h (inactive).
On the same count and under the same terms, to `CC(C)NNC(=O)c1ccncc1` belongs 0.33 h (inactive); to `CCn1cc(C(=O)O)c(=O)c2cc3c(cc21)OCO3`, 0.16 h (inactive).
On the same count and under the same terms, to `NCCS(=O)(=O)O` belongs -0.23 h (inactive); to `CCCCNc1ccc(C(=O)OCCN(C)C)cc1`, 0.035 h (inactive); to `NC(=O)OCC(COC(N)=O)c1ccccc1`, -0.105 h (inactive).
Consider `Cc1cn([C@H]2C=C[C@@H](CO)O2)c(=O)[nH]c1=O`, for which the period change was -0.14 h (inactive).
Still for that read-out and setting: to `COc1ccccc1OCC(O)CN1CCN(CC(=O)Nc2c(C)cccc2C)CC1` (stereo unspecified) belongs 0 h (inactive).

(Values after PubChem BioAssay.)
